15 molecules from PubChem BioAssay (NCATS) can be followed below.

Values joined by “and” are separate entries in the source; they are usually repeats but may differ in a detail not shown here. Equal values may be shown once. Results filed as inconclusive are left out. Active and inactive are the calls of the source. The call rests on the fitted dose curve; in most records, active means well fitted curve in the direction sought with a large enough effect; inconclusive means small, poorly fitted or top-dose-only effect, or another doubt; inactive means no such curve, though single readings can be large; an effect the other way counts as inactive or inconclusive.

Assay [1] concerns the target Glutathione peroxidase 1 (Homo sapiens) (UniProt P07203). Put plainly: Primary qHTS Assay for Inhibitors of Recombinant Selenoprotein Glutathione Peroxidase 1 (GPX1) (AID 1845191). Further: nearly all actives have a fitted effect of over 65% in size. A digest of the protocol: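 GR-coupled readout: NADPH consumption tracked by fluorescence, ex 340/em 450 nm, at t=0 and after 15 min at RT. Final mix 10 nM GPX1, 1 mM GSH, 0.5 mM CHP, 0.5 mM NADPH, 100 nM GR, 0.01% BSA, following 30 min enzyme–compound preincubation.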
On the technique in general: In qHTS, concentration-response curves come from the screen itself.

The target in assay [2] is Phospholipid hydroperoxide glutathione peroxidase GPX4 (Homo sapiens) (UniProt P36969). The assay is described as follows: Primary qHTS Assay for Inhibitors of Recombinant Selenoprotein Glutathione Peroxidase 4 (GPX4) (AID 1845192). Further: nearly all actives have a fitted effect of over 65% in size. Further: potency means the concentration at half of the fitted maximal effect. In a few lines:
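Steps: GPX4 plus compound, 30 min RT; add GR/GSH/NADPH master mix; start with cumene hydroperoxide; read 340/450 nm fluorescence at 0 and 15 min. Finals were 200 nM GPX4, 1 mM GSH, 0.5 mM CHP, 0.5 mM NADPH, 100 nM GR.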

Assay [3] in a line: Primary fluorescence-based thiol-reactive (MSTI) qHTS assay for identification of artifact compounds. (AID 1845221).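 Further: series mostly up to about 54 µM; thiol-reactive compounds lower the probe fluorescence signal; nearly all actives have a fitted effect of over 65% in size.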 In a few lines:
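MSTI probe at 4 uM final in 2% DMSO/PBS pH 7.4; compounds, 1 h at room temperature in dark. Fluorescence Ex/Em 525/598 nm, normalised to Acetyl-MSTI and MSTI, fitted to 4-parameter Hill.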

For assay [4], the system named is Nanoluciferase (engineered Oplophorus gracilirostris luciferase). Put plainly: Primary Nanoluciferase (NLuc) qHTS assay for identification of artifact compounds. (AID 1845222). Further: series mostly up to about 54 µM. A digest of the protocol: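 Diluted conditioned medium from NLuc-expressing S16 cells treated with compounds for 15 min at room temperature, then Nano-Glo substrate added; luminescence read after 5 min. Percent inhibition versus no-enzyme and DMSO controls fitted to 4-parameter Hill equation.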

Assay [5] is described as follows: Primary redox qHTS assay for identification of artifact compounds. (AID 1845223). A digest of the protocol:
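Redox-cycling detection via DTT (250 uM final) oxidation coupled to Amplex Red (25 uM)/HRP (250 mU/mL) in HBSS. 15 min preincubation plus 30 min after DTT, room temperature. Ex/Em 525/598 nm; 4-parameter Hill fit against DMSO and 10 uM DA3003.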

The nature of assay [6]: Quantitative High-Throughput drug screen in 47 multiple myeloma cell lines against the NCATS MIPE library collection: FR4_PLB cell viability assay (AID 1918924; further: nearly all actives have a fitted effect of over 35% in size; further: potency means the concentration at half of the fitted maximal effect). In a few lines:
(§1)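 Steps: seed 500 cells per well; pin-transfer MIPE 4.0 library; incubate 48 h at 37C, 5% CO2, humidified; add CellTiter-Glo, 5 min room temperature; read luminescence.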

The nature of assay [7]: Quantitative High-Throughput drug screen in 47 multiple myeloma cell lines against the NCATS MIPE library collection: Delta47_JCRB cell viability assay (AID 1918925; further: nearly all actives have a fitted effect of over 45% in size; further: potency means the concentration at half of the fitted maximal effect). A digest of the protocol: (§2)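 Viability readout: CellTiter-Glo luminescence following 5 min room-temperature incubation with reagent. Prior exposure: 48 h, 37C, humidified 5% CO2, 500 cells per well.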
The nature of assay [8]: Quantitative High-Throughput drug screen in 47 multiple myeloma cell lines against the NCATS MIPE library collection: EJM_DSMZ cell viability assay (AID 1918926; further: nearly all actives have a fitted effect of over 30% in size; further: potency means the concentration at half of the fitted maximal effect). In a few lines:
as §2

A short description of assay [9]: Quantitative High-Throughput drug screen in 47 multiple myeloma cell lines against the NCATS MIPE library collection: ARD_JJKsccE7 cell viability assay (AID 1918929; further: potency means the concentration at half of the fitted maximal effect). In a few lines:
as §2

Assay [10] can be described thus: Quantitative High-Throughput drug screen in 47 multiple myeloma cell lines against the NCATS MIPE library collection: Karpas620_DSMZ cell viability assay (AID 1918959). Further: nearly all actives have a fitted effect of over 30% in size. Further: potency means the concentration at half of the fitted maximal effect. In a few lines: as §1
Assay [11] can be described thus: Quantitative High-Throughput drug screen in 47 multiple myeloma cell lines against the NCATS MIPE library collection: ARP1_JJKsccF8 cell viability assay (AID 1918928; further: nearly all actives have a fitted effect of over 40% in size; further: potency means the concentration at half of the fitted maximal effect). A digest of the protocol:
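CellTiter-Glo luminescence after 48 h exposure gives viability, scaled between DMSO-only (100%) and media-only (0%) controls. Library compounds are pinned onto 500 myeloma cells per well, incubated at 37C with 5% CO2.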

Assay [12] in a line: Quantitative High-Throughput drug screen in 47 multiple myeloma cell lines against the NCATS MIPE library collection: AMO1_DSMZ cell viability assay (AID 1918927; further: nearly all actives have a fitted effect of over 30% in size; further: potency means the concentration at half of the fitted maximal effect). In a few lines:
as §2

Chain of Glutathione peroxidase 1 (Homo sapiens) (P07203 whole entry, looked up): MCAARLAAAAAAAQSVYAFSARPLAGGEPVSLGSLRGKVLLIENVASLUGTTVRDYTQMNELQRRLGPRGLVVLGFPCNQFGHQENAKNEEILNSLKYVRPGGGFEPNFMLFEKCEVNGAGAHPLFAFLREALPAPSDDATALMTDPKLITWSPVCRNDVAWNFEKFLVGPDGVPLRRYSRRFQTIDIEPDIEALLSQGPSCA
Chain of Phospholipid hydroperoxide glutathione peroxidase GPX4 (Homo sapiens) (P36969 whole entry, looked up): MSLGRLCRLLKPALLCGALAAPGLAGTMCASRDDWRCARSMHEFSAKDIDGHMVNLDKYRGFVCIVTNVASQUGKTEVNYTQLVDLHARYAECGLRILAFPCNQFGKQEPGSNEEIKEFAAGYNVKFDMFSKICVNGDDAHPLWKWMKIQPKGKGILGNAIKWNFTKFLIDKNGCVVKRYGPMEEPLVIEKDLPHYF

Regarding `O=C(Nc1ccc(F)c(C(F)(F)F)c1)Nc1nnc(-c2ccncc2)s1`, the Potency entry in assay [1], in assay [2], in assay [3] and in [9] was “inactive” each time. Further, the outcome in assay [4] and in assay [5] was inactive. Also, the Potency in [6] was 3.32 µM (active); in assay [7], 2.96 µM (active); in [8] it was 5.9 µM (active).

`COc1cc(F)c(F)c(Nc2ccc(I)cc2F)c1NS(=O)(=O)C1(C[C@H](O)CO)CC1`: the Potency entry in assay [1], in assay [2] and in assay [3] was “inactive” in each case. Also, the outcome in [4] and in assay [5] was inactive. In addition, the Potency in assay [10] was 20.9 µM (active).

For the molecule `Nc1nccc(-c2ccc3noc(-c4ccc(Cl)cc4)c3c2)n1`, the Potency entry in [1], in [8], in assay [9] and in assay [10] was “inactive” in each case.

For the molecule `O=C1[C@H](Cc2ccc(O)cc2)N2C(=O)CCN(C(=O)NCc3ccccc3)[C@H]2CN1Cc1cccc2ccccc12`, the Potency entry in assay [1], in [2] and in [10] was “inactive” throughout. In assay [11], the Potency is 4.18 µM (active).

For the molecule `C[C@@H]1CN(Cc2ccc(F)cc2)[C@@H](C)CN1C(=O)c1cc2c(C(=O)C(=O)N(C)C)cn(C)c2cc1Cl`, the Potency result in assay [2] and in [3] was “inactive” in each case. The call in [4] and in assay [5] was inactive. Further, the values for the Potency in assay [7], in [12] and in assay [9] were 9.35 µM (active), 29.6 µM (active) and 9.35 µM (active), respectively.

As for `COc1ccc(-c2c(-c3ccc(O)cc3O)n[nH]c2C)cc1`, in assay [1], the Potency entry was “inactive”. Also, the Potency in assay [12] and in assay [10] was 42.9 µM (active) in each case.

With `CCCc1nc2c(C)cc(-c3nc4ccccc4n3C)cc2n1Cc1ccc(-c2ccccc2C(=O)O)cc1`, the Potency result in [1], in assay [2], in [7], in assay [8], in assay [12] and in assay [11] was “inactive” in each case. Further, the Potency result in [9] and in [10] was “inactive” in each case.

Turning to `Cc1csc(NC(=O)c2sc3nc4c(c(C(F)(F)F)c3c2N)CCC4)n1`, the Potency result in assay [2], in assay [3], in assay [6], in assay [7], in [12] and in [9] was “inactive” each time. Besides, the Potency result in [10] is “inactive”. The molecule was classed as inactive in assay [4] and in assay [5].

For the molecule `CNCc1ccc(-c2[nH]c3cc(F)cc4c3c2CCNC4=O)cc1`, the Potency was 11.4 µM (active) and 12.8 µM (active) and 15.8 µM (active) in assay [2]; 8.33 µM (active) in [12]; 5.9 µM (active) in assay [9]. Further, the Potency entry in assay [3], in assay [6], in assay [7], in assay [8], in assay [11] and in assay [10] was “inactive” in each case. Besides, the molecule was classed as inactive in assay [4] and in assay [5].

Regarding `CCC(=O)N[C@H]1CC[C@H](C(=O)N(C)c2ccc(-c3nc4ccccc4o3)cc2)C1`, the Potency result in assay [1] and in [2] was “inactive” throughout. Besides, the Potency in [7] is 8.33 µM (active); in assay [8], 16.6 µM (active); in [12] it was 11.8 µM (active); in assay [9] it was 11.8 µM (active).

Take `N#Cc1ccc(C(c2ccc(C#N)cc2)n2cncn2)cc1`: the Potency result in assay [1], in assay [2] and in assay [8] was “inactive” each time. In addition, the Potency is 14.8 µM (active) in [6], 6.62 µM (active) in assay [9] and 18.7 µM (active) in assay [10].

For the molecule `CCC(C)(C)C(=O)O[C@H]1C[C@@H](C)C=C2C=C[C@H](C)[C@H](CC[C@@H]3C[C@@H](O)CC(=O)O3)[C@H]21`, the Potency result in assay [1], in assay [2] and in assay [8] was “inactive” in each case. In addition, the Potency in assay [12] is 18.7 µM (active); in [11], 20.9 µM (active); in [9] it was 16.6 µM (active).

For `Cc1cc(-c2ccc(CC(=O)Nc3ccc(-c4cccnc4)cc3)cc2)ccn1`, the Potency entry in assay [1] and in [2] was “inactive” each time. For the same molecule, the Potency is 18.7 µM (active) in [12] and 16.6 µM (active) in assay [9].

Regarding `CN(C)c1ccc(C2Nc3ccc4ccccc4c3C3=C2C(=O)CC(C)(C)C3)cc1Br` (stereo not drawn), the Potency result in assay [2], in assay [3] and in [9] was “inactive” throughout. The result in assay [4] and in assay [5] was inactive. Also, the Potency in assay [7] was 2.35 µM (active).

On to `COc1ccccc1-c1cccc(-c2c(O)c3cc(C#N)c(Cl)cc3[nH]c2=O)c1`, for which the Potency entry in [1], in assay [6], in [8] and in assay [11] was “inactive” in each case.
